Common to all, as to assay: qHTS profiling for inhibitors of Plasmodium falciparum proliferation (AID 504749); further: nearly all actives have a fitted effect of over 60% in size
Holding throughout (conditions): P. falciparum in erythrocytes, SYBR Green DNA, 72 h; series mostly up to 28.7 µM

In one test the test system is DIV17. Put shortly:
(§1)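 Parasite proliferation within erythrocytes, 72 h exposure. Endpoint: SYBR Green I fluorescence after overnight lysis at room temperature. Controls: 0.29 uM artemisinin, DMSO.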

For another test, the system named is DIV30. In a few lines: as §1
Another test deals with Dd2. Put shortly:
as §1

A further test relates to ECU. Put shortly:
as §1

The next test relates to FAB9. In a few lines:
as §1

For the next test, the system named is GB4. Put shortly: as §1
A further test has as its system HB3. Put shortly: as §1
Another test deals with ICS. In a few lines:
as §1

The subject of the next test is JCK. In a few lines: as §1
The next test has as its system N140. In a few lines: as §1
The test system of the next test is P93_24. Put shortly:
as §1

In the next test the test system is P94_40. Put shortly:
as §1

In a further test the test system is PAD. In a few lines: as §1
The next test deals with PC15. Put shortly:
as §1

The subject of another test is PC26. Put shortly: as §1
The next test relates to PC49. Put shortly:
as §1

Another test concerns SC27B. Put shortly: as §1
A further test has as its system TAB109. In a few lines:
as §1

For a further test, the system named is TAB113. In a few lines:
as §1

Another test has as its system TAB165. In a few lines: as §1

Consider 13 molecules from PubChem BioAssay (NCATS).

Results filed as inconclusive are left out. Active and inactive are the calls of the source. The call rests on the fitted dose curve; in most records, active means well fitted inhibition curve with a large enough effect; inconclusive means small, poorly fitted or top-dose-only effect; inactive means flat fitted curve, though single readings scatter.
Potency means the concentration at half of the fitted maximal effect.

Consider `O=c1cc(O)c(Cl)c[nH]1`, for which the Potency entry in the test on DIV17, in the test with DIV30, in the test on Dd2, in the test on ECU, in the test on FAB9 and with GB4 was “inactive” in each case. For the same molecule, the Potency result in the test on HB3, in the test on ICS, with JCK, in the test on N140, with P93_24 and in the test with P94_40 was “inactive” in each case. For the same molecule, the Potency entry in the test with PAD, in the test on PC15, with PC26, in the test on PC49, with SC27B and with TAB109 was “inactive” in each case. For the same molecule, the Potency entry with TAB113 and with TAB165 was “inactive” each time.

Consider `Nc1nc(N)nc(-c2cc(Cl)ccc2Cl)n1`, for which the Potency result in the test on DIV17, with DIV30, with Dd2, with ECU, in the test on FAB9 and in the test with GB4 was “inactive” throughout. For the same molecule, the Potency entry in the test with HB3, with ICS, with JCK, in the test with N140, in the test on P93_24 and in the test with P94_40 was “inactive” throughout. For the same molecule, the Potency result with PAD, in the test with PC15, with PC26, in the test with PC49, in the test on SC27B and in the test on TAB109 was “inactive” in each case. Also, the Potency entry in the test on TAB113 and in the test with TAB165 was “inactive” throughout.

Regarding `CCCN[C@H]1CCc2nc(N)sc2C1`, the Potency entry with DIV17, in the test on DIV30, in the test on Dd2, with ECU, with FAB9 and in the test with GB4 was “inactive” each time. Besides, the Potency entry with HB3, in the test with ICS, in the test on JCK, in the test on N140, in the test on P93_24 and in the test with P94_40 was “inactive” throughout. In addition, the Potency entry in the test with PAD, in the test with PC15, in the test with PC26, with PC49, with SC27B and in the test with TAB109 was “inactive” throughout. Besides, the Potency entry in the test with TAB113 and with TAB165 was “inactive” throughout.

Take `Nc1nc(N)c2nc(CNc3ccc(C(=O)NC(CCC(=O)O)C(=O)O)cc3)cnc2n1` (stereo not given): the Potency entry in the test with DIV17, with DIV30, in the test on Dd2, in the test with ECU, in the test with FAB9 and in the test on GB4 was “inactive” each time. Also, the Potency result in the test with HB3, with ICS, in the test with JCK, with N140, with P93_24 and in the test on P94_40 was “inactive” throughout. The Potency result with PAD, with PC15, in the test on PC26, with PC49, in the test on SC27B and with TAB109 was “inactive” throughout. Moreover, the Potency result with TAB113 and in the test on TAB165 was “inactive” throughout.

With `CNC1CCCN(c2c(F)cc3c(=O)c(C(=O)O)cn(C4CC4)c3c2OC)C1` (stereo not given), the Potency entry in the test on DIV17, in the test on DIV30, in the test on Dd2, in the test on ECU, in the test with FAB9 and in the test on GB4 was “inactive” in each case. For the same molecule, the Potency entry with HB3, in the test with ICS, with JCK, in the test on N140, in the test with P93_24 and in the test on P94_40 was “inactive” in each case. The Potency entry with PAD, in the test on PC15, in the test with PC26, in the test on PC49, with SC27B and in the test on TAB109 was “inactive” in each case. The Potency result with TAB113 and with TAB165 was “inactive” in each case.

With `CCc1c2c(nc3ccc(OC(=O)N4CCC(N5CCCCC5)CC4)cc13)-c1cc3c(c(=O)n1C2)COC(=O)[C@]3(O)CC`, the Potency entry with DIV17, in the test on DIV30, with Dd2, with ECU, with FAB9 and with GB4 was “inactive” throughout. In addition, the Potency entry in the test with HB3, with ICS, in the test on JCK, in the test with N140, with P93_24 and in the test on P94_40 was “inactive” each time. Further, the Potency entry in the test on PAD, in the test on PC15, with PC26, in the test with PC49, with SC27B and with TAB109 was “inactive” each time. For the same molecule, the Potency result in the test on TAB113 and in the test with TAB165 was “inactive” throughout.

On to `NCCCC(O)(P(=O)(O)O)P(=O)(O)O`, for which the Potency result in the test with DIV17, with DIV30, in the test on Dd2, with ECU, in the test with FAB9 and with GB4 was “inactive” throughout. The Potency entry in the test on HB3, in the test on ICS, in the test with JCK, with N140, in the test with P93_24 and with P94_40 was “inactive” in each case. Moreover, the Potency entry in the test on PAD, in the test on PC15, with PC26, with PC49, with SC27B and in the test on TAB109 was “inactive” throughout. The Potency result in the test with TAB113 and in the test with TAB165 was “inactive” each time.

Regarding `NC(N)=NC(N)=NCCc1ccccc1`, the Potency entry with DIV17, with DIV30, with Dd2, with ECU, in the test with FAB9 and with GB4 was “inactive” in each case. In addition, the Potency entry with HB3, with ICS, in the test with JCK, in the test with N140, in the test on P93_24 and in the test with P94_40 was “inactive” throughout. The Potency result in the test on PAD, in the test on PC15, with PC26, with PC49, with SC27B and with TAB109 was “inactive” each time. The Potency entry in the test on TAB113 and with TAB165 was “inactive” in each case.

For `CCN(C)C(=O)Oc1cccc([C@H](C)N(C)C)c1`, the Potency entry in the test on DIV17, with DIV30, with Dd2, in the test with ECU, with FAB9 and in the test on GB4 was “inactive” in each case. Moreover, the Potency entry in the test on HB3, in the test on ICS, in the test on JCK, in the test with N140, in the test on P93_24 and with P94_40 was “inactive” in each case. In addition, the Potency entry in the test with PAD, with PC15, in the test on PC26, with PC49, in the test on SC27B and in the test with TAB109 was “inactive” throughout. The Potency entry with TAB113 and in the test with TAB165 was “inactive” throughout.

In the case of `Cc1ccnc2c1NC(=O)c1cccnc1N2C1CC1`, the Potency result with DIV17, in the test with DIV30, with Dd2, in the test on ECU, in the test with FAB9 and in the test with GB4 was “inactive” in each case. The Potency result with HB3, in the test on ICS, in the test on JCK, in the test with N140, in the test on P93_24 and in the test with P94_40 was “inactive” in each case. In addition, the Potency entry in the test with PAD, in the test with PC15, in the test with PC26, with PC49, in the test with SC27B and with TAB109 was “inactive” in each case. The Potency entry with TAB113 and in the test with TAB165 was “inactive” each time.

In the case of `CN(C)c1ccc(C(=C2C=CC(=[N+](C)C)C=C2)c2ccc(N(C)C)cc2)cc1`, the Potency was 0.601 µM (active) in the test on DIV17; 0.478 µM (active) in the test with DIV30; 0.158 µM (active) with Dd2; 0.355 µM (active) in the test with ECU; 0.355 µM (active) with FAB9; 0.239 µM (active) in the test on GB4. Also, the Potency in the test with HB3 was 0.631 µM (active); in the test with ICS, 0.251 µM (active); with JCK it was 0.631 µM (active); in the test on N140, 0.355 µM (active); with P93_24 it was 0.316 µM (active); in the test with P94_40, 0.282 µM (active). Moreover, the Potency was 0.355 µM (active) with PAD; 0.708 µM (active) in the test with PC15; 0.849 µM (active) in the test with PC26; 1.78 µM (active) in the test on PC49; 0.501 µM (active) in the test on SC27B; 0.224 µM (active) with TAB109. The values for the Potency with TAB113 and in the test with TAB165 were 0.355 µM (active) and 0.251 µM (active), respectively.

`Cn1nnc2c(C(N)=O)ncn2c1=O`: the Potency result with DIV17, with DIV30, with Dd2, in the test with ECU, in the test with FAB9 and in the test on GB4 was “inactive” throughout. For the same molecule, the Potency entry in the test on HB3, in the test on ICS, in the test with JCK, with N140, in the test with P93_24 and in the test on P94_40 was “inactive” throughout. The Potency entry in the test on PAD, with PC15, with PC26, in the test on PC49, in the test on SC27B and in the test with TAB109 was “inactive” each time. For the same molecule, the Potency result with TAB113 and in the test on TAB165 was “inactive” in each case.

With `CN1CCN(c2c(F)cc3c(=O)c(C(=O)O)cn(CCF)c3c2F)CC1`, the Potency entry in the test with DIV17, with DIV30, with Dd2, in the test with ECU, in the test on FAB9 and with GB4 was “inactive” each time. Besides, the Potency entry with HB3, in the test on ICS, in the test on JCK, in the test with N140, in the test with P93_24 and with P94_40 was “inactive” each time. In addition, the Potency entry in the test with PAD, with PC15, with PC26, in the test on PC49, in the test on SC27B and in the test with TAB109 was “inactive” throughout. Further, the Potency entry in the test with TAB113 and with TAB165 was “inactive” in each case.
